One may read the AC50 as the concentration giving half of the maximal activity seen.

Each structure is given as a SMILES string. Active and inactive are the calls of the source. The calls were made as follows: active = hit-call score of the fitted dose curve at least 0.9, where 1 is the maximum; inactive = score below 0.9.

A short description of this assay: ATG_TA_CIS: Attagene CIS-FACTORIAL HepG2 Assay for human TA Basal Promoter (AID 2282964). The following applies: HepG2 Attagene CIS-factorial TA basal promoter reporter; actives raise or lower the signal. The method, then: ATG_CIS is a cell-based, multiplexed-readout assay that uses HepG2, a human liver cell line, with measurements taken at 24 hours after chemical dosing in a 24-well plate.ATG_TA_CIS is one of 52 assay component(s) measured or calculated from the ATG_CIS assay. It is designed to make measurements of mRNA induction, a form of inducible reporter, as detected with fluorescence intensity signals by Reverse transcription polymerase chain reaction (RT-PCR) and Capillary electrophoresis technology.Data from the assay component ATG_TA_CIS was analyzed into 1 assay endpoint. This assay endpoint, ATG_TA_CIS, was analyzed with bidirectional fitting relative to DMSO as the negative control and baseline of activity. Using a type of inducible reporter, measures of mRNA for gain or loss-of-signal activity can be used to understand the background control at the transcription factor-level as they relate to the gene . Furthermore, this assay endpoint can be referred to as a secondary readout, because this assay has produced multiple assay endpoints where this one serves a background control function. To generalize the intended target to other relatable targets, this assay endpoint is annotated to the background measurement intended target family, where the subfamily is internal marker.
Human liver HepG2 cells are transiently transfected with multiple reporter transcription units (MRTUs) in 6-well plates using FuGene 6 reagent (Roche; 3 ml FuGene/1 mg DNA). The MRTU constructs are regulated by a cis-regulating element (promoter). […] A major difference between the CIS and TRANS system is that in CIS activities of endogenous TFs are measured, whereas the TRANS assay evaluates changes in activities of exogenous, chimeric NR-Gal4 proteins. […] At the end of 24 hour incubation, total RNA was isolated using TriZol reagent (Invitrogen). The isolated RNA is then reverse-transcribed using oligo(dT) primer and Mo-MLV reverse transcriptase (Invitrogen) with DNAse I (Ambion) treatment for 30 min. The one-tenth of the produced cDNA was amplified by PCR using Taq DNA polymerase (Invitrogen) and two reporter sequence-specific primers. The PCR products were fluorescently labeled by primer extension with 6-arboxyfluorescein (6-FAM) 5'-labeled reporter sequence-specific primer (2 min at 95 C, 20 s at 68 C and 10 min at 72 C) and these products were digested with 5U of HpaI (New England Biolabs) for 2h at 37 C. The fragments were purified using Qiaquick PCR columns (Qiagen), analyzed on an ABI 3130xL genetic analyzer (Applied Biosystems) with peak positions identified by using a set of X-rhodamine (ROX)-labeled MapMarker1000 molecular weight standards (BioVentures). The raw capillary electrophoresis data was processed using Attagraph software (Attagene).
Regarding `O=P1(NCCCl)OCCCN1CCCl` (stereo not given), the compound was called inactive.

With `O=C(O)CCl`, the call was inactive.

Take `CC(=O)c1cc2c(cc1C)C(C)(C)C(C)CC2(C)C` (stereo not given): the compound was classed as inactive. As for `O=C1C=CC(=O)C=C1`, the compound was called inactive.

In the case of `O=S(=O)(O)O`, the compound was classed as inactive. `CCOP(=O)(OCC)Oc1ccc([N+](=O)[O-])cc1`: the compound was classed as inactive. Still for that read-out and setting: under `O=C(O)c1cc[c]([Hg][Cl])cc1` stands “inactive”.

Consider `CC(C)(C)C(O)C(Oc1ccc(-c2ccccc2)cc1)n1cncn1` (stereo not given), for which the AC50 was 33.4 µM (active). For `O=c1[nH]c(Cl)c(Cl)cc1Cl`, the compound was called inactive. Turning to `CCN(CC)C(=S)S`, the outcome was inactive. `C=C(Cl)CCl`: the result was inactive.

`O=C(O)COc1ccccc1`: the compound was called inactive. For `N#CCCCl`, the compound was classed as inactive. As for `O=C(CCN1CC1)OCC(CO)(COC(=O)CCN1CC1)COC(=O)CCN1CC1`, the compound was classed as inactive. As for `SCc1ccco1`, the compound was classed as inactive. In the case of `CC=Cc1ccc2c(c1)OCO2`, the outcome was inactive. For `CCOC(=O)N(C)N=O`, the result was inactive.

On to `Nc1ccc([N+](=O)[O-])cc1N`, for which the compound was called inactive. As to `CCC(C)(C)O`, the call was inactive. Take `COc1ccc(CO)cc1`: the call was inactive. `N#Cc1cccc(C#N)c1`: the compound was called inactive.

For `Cc1ccc(C)c2ccccc12`, the outcome was inactive. On to `CC1(C)C(=O)NC(=O)NC1=O`, for which the result was inactive. With `O=C1Nc2ccc(Cl)cc2C(c2ccccc2)=NC1O` (stereo not given), the compound was classed as inactive.

As to `Nc1cc(Cl)cc(Cl)c1`, the result was inactive. `O=[N+]([O-])O.O=[N+]([O-])O.[Cd]`: the call was inactive. Take `CC(C)(O)C#N`: the compound was called inactive.

As to `O=S(=O)(O)OOS(=O)(=O)O`, the call was inactive. For `CC(C)C#N`, the compound was called inactive.

As for `CCc1cccc(C)c1N(C(=O)CCl)[C@@H](C)COC`, the call was inactive. As to `O=[N+]([O-])O`, the compound was classed as inactive.

`CC1OC(C)OC(C)O1` (stereo not given): the outcome was inactive. For `CC[N+](=O)[O-]`, the compound was classed as inactive. With `[CH3][Sn]([Cl])([Cl])[Cl]`, the result was inactive. Take `CN(C)N`: the compound was called inactive. `Nc1ccccc1`: the call was inactive. On to `c1cc(OCC2CO2)ccc1Cc1ccc(OCC2CO2)cc1` (stereo not given), for which the result was inactive. On the same count and under the same terms, under `Clc1ccc(-c2ccccc2)cc1` stands “inactive”; under `Nc1ccccc1C(=O)OCCc1ccccc1`, “inactive”; under `[Cl-].[Cl-].[Cl-].[Yb+3]`, “inactive”.
